In the supplement of paper PMC5662767:
Structures can show the parent of a compound that is named as a salt.

Test system: Drosophila S2 cl14 SmoIP sensor cells
Assay: normalized SmoIP GFP fluorescence (untreated unstimulated = 0%, untreated Hh-stimulated = 100%); higher = more Smo activation sensor fluorescence
Details: compound concentration: 2 uM, 24 h
[1] = stimulation: Hh conditioned medium (+Hh)
[2] = stimulation: mock conditioned medium (-Hh)
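Also: flow cytometry read-out as median GFP intensity of gated cells, compounds added 30 min before Hh-conditioned or mock medium, mock-treated cells serving as unstimulated baseline.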

## CC(C)n1c(/C=C/[C@@H](O)C[C@@H](O)CC(=O)O)c(-c2ccc(F)cc2)c2ccccc21 [Fluvastatin-Sodium(Lescol]
[1]
  normalized SmoIP GFP fluorescence: 78.2%
[2]
  normalized SmoIP GFP fluorescence: -7.6%

## CC[C@@]1(O)C(=O)OCc2c1cc1n(c2=O)Cc2cc3c(CN(C)C)c(O)ccc3nc2-1 [Topotecan-Hydrochloride]
[1]
  normalized SmoIP GFP fluorescence: 110%
[2]
  normalized SmoIP GFP fluorescence: 15.7%

## C[C@@H]1C(=O)O[C@H]2C[C@@]34[C@H]5C[C@@H](C(C)(C)C)[C@]36[C@@H](OC(=O)[C@@H]6O)O[C@@]4(C(=O)O5)[C@]21O [ginkgolide-a]
[1]
  normalized SmoIP GFP fluorescence: 99.5%
[2]
  normalized SmoIP GFP fluorescence: -2.08%

## CC(C)C[C@H](NC(=O)CNC(=O)c1cc(Cl)ccc1Cl)B(O)O
[1]
  normalized SmoIP GFP fluorescence: 82.1%
[2]
  normalized SmoIP GFP fluorescence: 26%

## C=C(C)[C@@H]1CC[C@]2(C(=O)O)CC[C@]3(C)[C@H](CC[C@@H]4[C@@]5(C)CC[C@H](O)C(C)(C)[C@@H]5CC[C@]43C)[C@@H]12 [betulinic-acid]
[1]
  normalized SmoIP GFP fluorescence: 97%
[2]
  normalized SmoIP GFP fluorescence: -2.93%

## C[C@H]1c2cccc(O)c2C(=O)C2=C(O)[C@]3(O)C(=O)C(C(N)=O)=C(O)[C@@H](N(C)C)[C@@H]3[C@@H](O)[C@@H]21 [doxycycline-hcl]
[1]
  normalized SmoIP GFP fluorescence: 101%
[2]
  normalized SmoIP GFP fluorescence: -1.63%

## NC(=O)Nc1sc(-c2ccc(F)cc2)cc1C(N)=O [tpca-1]
[1]
  normalized SmoIP GFP fluorescence: 106%
[2]
  normalized SmoIP GFP fluorescence: -3.79%

## Cc1cnc(-c2cc(N3CCN(C(=O)CCS(C)(=O)=O)CC3)ncc2Cl)c(C)c1
[1]
  normalized SmoIP GFP fluorescence: 102%
[2]
  normalized SmoIP GFP fluorescence: -1.63%

## CC(C)(C)Cn1c(N)nc2ccc(-c3[nH]c(C(C)(C)C)nc3-c3ccc(F)cc3)nc21
[1]
  normalized SmoIP GFP fluorescence: 101%
[2]
  normalized SmoIP GFP fluorescence: 1.35%

## Cc1cnc(Nc2ccc(N3CCN(C)CC3)cc2)nc1Nc1cccc(S(=O)(=O)NC(C)(C)C)c1
[1]
  normalized SmoIP GFP fluorescence: 159%
[2]
  normalized SmoIP GFP fluorescence: -5.35%

## C=CCn1c(=O)c2cnc(Nc3ccc(N4CCN(C)CC4)cc3)nc2n1-c1cccc(C(C)(C)O)n1
[1]
  normalized SmoIP GFP fluorescence: 58.7%
[2]
  normalized SmoIP GFP fluorescence: -13.9%

## Cc1ccc(C(=O)N(CCCN)[C@@H](c2oc3cc(Cl)ccc3c(=O)c2Cc2ccccc2)C(C)C)cc1
[1]
  normalized SmoIP GFP fluorescence: 141%
[2]
  normalized SmoIP GFP fluorescence: 2.05%

## CN(C)CC[C@H](CSc1ccccc1)Nc1ccc(S(=O)(=O)NC(=O)c2ccc(N3CCN(Cc4ccccc4-c4ccc(Cl)cc4)CC3)cc2)cc1[N+](=O)[O-]
[1]
  normalized SmoIP GFP fluorescence: 109%
[2]
  normalized SmoIP GFP fluorescence: 2.97%

## C1=C/COCc2cc(ccc2OCCN2CCCC2)Nc2nccc(n2)-c2cccc(c2)COC/1 [pacritinib-sb1518]
[1]
  normalized SmoIP GFP fluorescence: 114%
[2]
  normalized SmoIP GFP fluorescence: 1.72%

## CC(C)CCN1c2nc(Nc3cc(F)c(O)c(F)c3)ncc2N(C)C(=O)C1C (stereo not drawn)
[1]
  normalized SmoIP GFP fluorescence: 144%
[2]
  normalized SmoIP GFP fluorescence: 1.61%

## COCCOC(=O)C1=C(C)NC(C)=C(C(=O)OC/C=C/c2ccccc2)C1c1cccc([N+](=O)[O-])c1 (stereo not drawn) [Cilnidipine]
[1]
  normalized SmoIP GFP fluorescence: 112%
[2]
  normalized SmoIP GFP fluorescence: 2.97%

## CC[C@H](C)C(=O)O[C@@H]1C[C@@H](C)C=C2C=C[C@H](C)[C@@H](CC[C@@H]3C[C@@H](O)CC(=O)O3)[C@H]21 [lovastatin-mevacor]
[1]
  normalized SmoIP GFP fluorescence: 123%
[2]
  normalized SmoIP GFP fluorescence: -14.7%

## Oc1cccc(-c2nc(N3CCOCC3)c3oc4ncccc4c3n2)c1
[1]
  normalized SmoIP GFP fluorescence: 85.1%
[2]
  normalized SmoIP GFP fluorescence: 4.26%

## O=C(Nc1ccc(-c2ccnc(Nc3ccc(N4CCOCC4)cc3)n2)cc1)C1CCCN1 (stereo not drawn)
[1]
  normalized SmoIP GFP fluorescence: 121%
[2]
  normalized SmoIP GFP fluorescence: 2.12%

## CNC(=O)c1cc(Oc2ccc(NC(=O)Nc3cc(C(C)(C)C)nn3-c3ccc4ncccc4c3)c(F)c2)ccn1
[1]
  normalized SmoIP GFP fluorescence: 183%
[2]
  normalized SmoIP GFP fluorescence: 0.605%

## O=C1Nc2ccccc2/C1=C1/Nc2ccccc2C1=O [Indirubin]
[1]
  normalized SmoIP GFP fluorescence: 127%
[2]
  normalized SmoIP GFP fluorescence: -11.4%

## CC1(C)CC(=O)c2c(C(F)(F)F)nn(-c3ccc(C(N)=O)c(N[C@H]4CC[C@H](OC(=O)CN)CC4)c3)c2C1
[1]
  normalized SmoIP GFP fluorescence: 233%
[2]
  normalized SmoIP GFP fluorescence: 83.8%

## CS(=O)(=O)CCNCc1ccc(-c2ccc3ncnc(Nc4ccc(OCc5cccc(F)c5)c(Cl)c4)c3c2)o1 [Lapatinib-Ditosylate]
[1]
  normalized SmoIP GFP fluorescence: 253%
[2]
  normalized SmoIP GFP fluorescence: 9%

## O=C(O)C(Cc1ccccc1[N+](=O)[O-])=NNc1nc(-c2ccc(Cl)c(Cl)c2)cs1 (mixture of isomers)
[1]
  normalized SmoIP GFP fluorescence: 127%
[2]
  normalized SmoIP GFP fluorescence: 46.7%

## COc1cc(CCc2cc(NC(=O)c3ccc(N4CC(C)NC(C)C4)cc3)n[nH]2)cc(OC)c1 (stereo not drawn)
[1]
  normalized SmoIP GFP fluorescence: 114%
[2]
  normalized SmoIP GFP fluorescence: 2.97%

## COCCc1ccc(OCC(O)CNC(C)C)cc1 (stereo not drawn) [metoprolol-tartrate]
[1]
  normalized SmoIP GFP fluorescence: 138%
[2]
  normalized SmoIP GFP fluorescence: -9.85%

## CN1CCC[C@@H]1Cc1c[nH]c2ccc(CCS(=O)(=O)c3ccccc3)cc12 [eletriptan-hydrobromide]
[1]
  normalized SmoIP GFP fluorescence: 106%
[2]
  normalized SmoIP GFP fluorescence: -2.71%

## CCc1c(C(=O)NCCc2ccc(N3CCCCC3)cc2)[nH]c2ccc(Cl)cc12
[1]
  normalized SmoIP GFP fluorescence: 167%
[2]
  normalized SmoIP GFP fluorescence: -0.804%

## Cc1cc(OCCCS(C)(=O)=O)cc(C)c1-c1cccc(COc2ccc3c(c2)OC[C@H]3CC(=O)O)c1
[1]
  normalized SmoIP GFP fluorescence: 120%
[2]
  normalized SmoIP GFP fluorescence: -6.79%
